Tests used:
Details in all cases: concentration: 1 μM, replicates: in singlicate; n = 1
LRRK2 = test system: LRRK2
LTK = test system: LTK
LYN = test system: LYN
LZK = test system: T1, LZK
T1 construct: gene MAP3K13

MAK = test system: MAK
MAP3K15 = test system: MAP3K15
MAP3K1 = test system: MAP3K1
MAP3K2 = test system: MAP3K2
MAP3K3 = test system: MAP3K3
MAP3K4 = test system: MAP3K4
MAP4K2 = test system: MAP4K2
MAP4K3 = test system: MAP4K3
MAP4K4 = test system: MAP4K4
MAP4K5 = test system: MAP4K5
MAPKAPK2 = test system: MAPKAPK2
MAPKAPK5 = test system: MAPKAPK5
MARK1 = test system: MARK1
MARK2 = test system: MARK2
MARK3 = test system: MARK3
MARK4 = test system: MARK4
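Note: KINOMEscan kinase panel screen.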

Row | SMILES | %Inh (LRRK2) | %Inh (LTK) | %Inh (LYN) | %Inh (LZK) | %Inh (MAK) | %Inh (MAP3K15) | %Inh (MAP3K1) | %Inh (MAP3K2) | %Inh (MAP3K3) | %Inh (MAP3K4) | %Inh (MAP4K2) | %Inh (MAP4K3) | %Inh (MAP4K4) | %Inh (MAP4K5) | %Inh (MAPKAPK2) | %Inh (MAPKAPK5) | %Inh (MARK1) | %Inh (MARK2) | %Inh (MARK3) | %Inh (MARK4)
1 | Fc1ccc(-c2nn3cccc(F)c3c2-c2ccncc2)cc1 [GW475620] | 24% | 8% | 6% | 0% | 0% | 0% | 9% | 8% | 0% | 0% | 0% | 10% | 47% | 24% | 29% | 0% | 1% | 0% | 0% | 4%
2 | CC[C@@H]1CO[C@H](C(=O)Nc2ccccc2)CN1c1cc(-c2ccc3c(N)n[nH]c3c2)nc(NC)n1 [GSK2376236] | 0% | 5% | 0% | 0% | 21% | 0% | 21% | 0% | 0% | 0% | 0% | 0% | 0% | 0% | 0% | 0% | 0% | 5% | 0% | 0%
3 | Cl.Cl.Cl.N#Cc1ccc(CCNc2nccc(-c3cccc(CN4CCNCC4)c3)n2)cc1 [GSK2137462] | 0% | 0% | 1% | 0% | 8% | 0% | 15% | 5% | 0% | 0% | 0% | 8% | 21% | 4% | 0% | 0% | 0% | 6% | 25% | 0%
4 | COc1ccc(Nc2nccc(N3CCC(NC(=O)c4cc5ccccc5s4)C3)n2)cc1 (stereo not drawn) [GSK1379738] | 0% | 0% | 0% | 23% | 86% | 0% | 5% | 0% | 0% | 29% | 0% | 2% | 0% | 0% | 0% | 0% | 0% | 0% | 3% | 0%
5 | Nc1cccc(-c2ccc3c(N)n[nH]c3c2)n1 [GSK2192730] | 0% | 0% | 0% | 0% | 26% | 0% | 23% | 0% | 0% | 25% | 59% | 0% | 0% | 0% | 0% | 0% | 0% | 10% | 0% | 0%
6 | Cc1c(Cn2c(C)c(C)n3c(=O)cc(N4CCOCC4)nc23)cccc1C(F)(F)F [GSK2328680] | 0% | 0% | 0% | 0% | 16% | 0% | 16% | 0% | 0% | 9% | 0% | 0% | 0% | 0% | 16% | 0% | 0% | 0% | 19% | 0%
7 | O=c1cc(N2CCOCC2)nc2n(Cc3cccc(Cl)c3Cl)c3ccccc3n12 [GSK2299009] | 0% | 39% | 0% | 0% | 15% | 3% | 7% | 21% | 0% | 0% | 0% | 0% | 0% | 0% | 32% | 0% | 7% | 0% | 0% | 23%
8 | COc1ccc(Nc2nccc(N3CCC(NC(=O)C(C)c4ccc(Cl)cc4)C3)n2)cc1 (stereo not drawn) [GSK1379735] | 51% | 61% | 0% | 0% | 9% | 11% | 5% | 0% | 0% | 16% | 0% | 11% | 4% | 0% | 32% | 0% | 0% | 0% | 12% | 0%
9 | COC(=O)C(Cc1ccccc1)NC(=O)NC1CCN(c2ccnc(Nc3ccc(F)cc3)n2)C1 (stereo not drawn) [GSK1379714] | 0% | 0% | 22% | 23% | 35% | 0% | 0% | 0% | 0% | 0% | 0% | 0% | 9% | 3% | 21% | 0% | 0% | 8% | 0% | 4%
10 | CCCCc1nn2ncccc2c1-c1ccnc(NC2CC2)n1 [GW684374] | 0% | 0% | 0% | 0% | 19% | 0% | 3% | 0% | 0% | 6% | 0% | 0% | 0% | 0% | 0% | 0% | 0% | 0% | 0% | 0%
11 | Cc1cccc2c(-c3ccncn3)c(-c3ccc(F)cc3)nn12 [GW515532] | 53% | 0% | 0% | 0% | 57% | 0% | 0% | 0% | 0% | 0% | 0% | 12% | 7% | 0% | 8% | 0% | 0% | 0% | 5% | 0%
12 | O=C(Nc1n[nH]c2nc(-c3ccco3)c(Br)cc12)C1CCN(Cc2ccccc2)C1.O=C(O)[C@H](O)[C@@H](O)C(=O)O (stereo not drawn) [SB-742034] | 0% | 11% | 2% | 0% | 25% | 12% | 18% | 21% | 24% | 0% | 14% | 2% | 0% | 0% | 5% | 5% | 27% | 14% | 0% | 14%
13 | CNc1nc(-c2ccc3c(N)n[nH]c3c2)cc(N2C[C@@H](C(=O)Nc3ccccc3)CC[C@H]2C)n1 [GSK2298859] | 0% | 0% | 0% | 20% | 9% | 0% | 0% | 0% | 0% | 0% | 0% | 0% | 6% | 0% | 0% | 0% | 0% | 0% | 0% | 11%
14 | COc1ccc(CSc2nnc(-c3ccc4ncsc4c3)o2)cc1C(F)(F)F | 0% | 0% | 0% | 0% | 0% | 0% | 0% | 0% | 0% | 7% | 0% | 0% | 0% | 0% | 0% | 0% | 0% | 24% | 0% | 2%
15 | O=C(Nc1n[nH]c2nc(-c3cccs3)c(Br)cc12)C1CC1 [SB-735297] | 0% | 0% | 15% | 0% | 34% | 41% | 12% | 7% | 36% | 19% | 0% | 0% | 0% | 0% | 0% | 10% | 1% | 0% | 20% | 6%
16 | Nc1nccc(-c2c(-c3ccc(F)cc3)ncn2C2CCN(Cc3ccccc3)CC2)n1 [SB-219980] | 0% | 11% | 0% | 0% | 0% | 0% | 0% | 29% | 0% | 0% | 19% | 16% | 10% | 73% | 0% | 0% | 5% | 1% | 0% | 1%
17 | COC(=O)c1cccc(NC(=O)NC2CCN(c3ccnc(Nc4ccc(OC)cc4)n3)C2)c1 (stereo not drawn) [GSK1379746] | 0% | 15% | 0% | 34% | 15% | 0% | 0% | 0% | 0% | 12% | 0% | 0% | 0% | 0% | 14% | 0% | 0% | 0% | 4% | 0%
18 | COc1ccc(Nc2nccc(NCCNC(=O)Nc3cc(C)ccc3C)n2)cc1 [GSK1379899] | 23% | 0% | 0% | 0% | 20% | 0% | 1% | 0% | 0% | 3% | 0% | 3% | 16% | 26% | 15% | 0% | 0% | 0% | 0% | 9%
19 | COc1ccc(Nc2nccc(-c3ccc(NC(=O)c4cc5cc(F)ccc5[nH]4)cc3)n2)cc1 [GSK1229496] | 0% | 0% | 0% | 21% | 22% | 0% | 0% | 5% | 0% | 0% | 0% | 0% | 0% | 0% | 0% | 0% | 0% | 0% | 0% | 0%
20 | Cn1cncc1C(=O)NC1CCN(c2ccnc(Nc3ccc(F)cc3)n2)C1 (stereo not drawn) [GSK1379717] | 0% | 6% | 0% | 0% | 22% | 0% | 2% | 11% | 0% | 13% | 0% | 0% | 7% | 30% | 4% | 0% | 0% | 0% | 0% | 0%
21 | COc1ccc(CSc2nnc(-c3ccc4nccn4c3)o2)cc1C(F)(F)F | 0% | 0% | 7% | 18% | 0% | 13% | 15% | 30% | 9% | 12% | 37% | 16% | 7% | 3% | 33% | 27% | 10% | 44% | 0% | 6%
